In ChEMBL document CHEMBL1157539, “Thousands of chemical starting points for antimalarial lead identification” (Nature, 2010):

system: HepG2; experiment: GSK_TCMDC: Percent inhibition of human HepG2 cell line. Test compounds present at 10uM.; assay type: functional

SMILES	Inhibition [%]
Oc1cc(NCc2ccccc2NCc2ccc(Cl)c(Cl)c2)nc2ccccc12	10
COc1cc(NC(=O)c2sc(-c3ccc(Cl)cc3)cc2NC(=O)N2CCCC2)ccc1OCCN1CCCC1	22
O=C(Nc1ccc(CCNCCCc2ccccc2)cc1)Nc1ccc(Cl)c(Cl)c1	33
CC(O)C1CCCCN1C(=O)c1cccc(-c2cccc(-c3nc4ccccc4[nH]3)c2)c1 (stereo not given)	20
COc1nc2c(CCN3CCC(NCc4ccc5c(n4)NC(=O)CO5)CC3)c(Cl)cnc2cc1F.Cl	17
CCN(CC)CCN(Cc1ccc(-c2ccc(C(F)(F)F)cc2)cc1)C(=O)Cn1c(CCc2cccc(F)c2F)nc(=O)c2cc(F)c(F)cc21.O=C(O)C(O)C(O)C(=O)O	41
CN(c1ccc(NC(=O)c2cccc(F)c2)cc1)C1CCCN(Cc2cccc(O)c2)C1.O=C(O)C(F)(F)F (stereo not given)	13
COc1ccc(CN(C)CCCc2ccc(NC(=O)c3cccc4c(=O)c5cccc(F)c5[nH]c34)cc2)cc1OC	100
Cc1nnc2c(NC(=O)NC3CCCC3)cc3cc(-c4ccc(CN(C)C)cc4)ccc3n12	100
CC1CCC(C[C@@H](C(=O)N[C@@H](CCC(=O)N2CCCCC2)C(=O)Nc2nccs2)[C@H](C(C)C)N(O)C=O)CC1 (stereo not given in full)	38
Cn1c(NC2CCN(CC3CCN(C(=O)/C=C/c4ccc(Cl)c(Cl)c4)CC3)CC2)nc2ccccc21	99
Cc1nc2c(s1)c(=O)cc(CCc1cccc(F)c1F)n2CC(=O)N(Cc1ccc(-c2ccc(C(F)(F)F)cc2)cc1)C1CCN(C(C)C)CC1.O=C(O)C(O)C(O)C(=O)O	98
O=C(Nc1ccccc1-c1nc2ccccc2s1)C(Cl)(Cl)Cl	12
COc1cccc(CNC[C@@H](O)[C@H](Cc2ccccc2)NC(=O)c2cc3c4c(c2)c(C(C)C)cn4CCS(=O)(=O)N3C)c1.O=CO	21
COc1ccc(NC2=C(c3ccccc3)C(=O)c3ccccc32)cn1	0
CC(Nc1ccnc2cc(Cl)ccc12)c1ccc(S(N)(=O)=O)cc1 (stereo not given)	5
N=C1NC(c2ccccc2)(c2ccccc2)C(=O)N1CC=Cc1ccccc1.O=C(O)C(F)(F)F	23
Cc1nc2ccc3ccc(CNc4ccc(C(=O)N[C@@H](CCC(=O)O)C(=O)N[C@@H](Cc5cccs5)C(=O)O)c(F)c4)cc3c2c(=O)[nH]1	43
COc1cc(C(=O)NC2CC(C)(C)NC(C)(C)C2)ccc1-c1cc2cc(Cl)c(Cl)cc2[nH]1.O=C(O)C(F)(F)F	41
O=C(Nc1ccc(C(=O)N2CCN(CCN3CCN(c4cccc(C(F)(F)F)c4)CC3)CC2)cc1)c1ccc(OC(F)(F)F)cc1	38

SMILES	Inhibition [%]
Oc1ccccc1CN(CCCN(Cc1ccccn1)Cc1ccccc1O)Cc1ccccn1	64
Cc1ccc(F)c(OCC2CCN(c3ccc(C(=O)NC4CC4)cn3)CC2)c1	4
Cl.Nc1cccc(C=CC(=O)N=c2cc[nH]c3ccccc23)c1	7
CC(Cc1ccc(NC(=O)COc2ccc(CC(C)NCCc3cccc(Cl)c3)cc2)cc1)NCCc1cccc(Cl)c1 (stereo not given)	100
CCNc1cc(C(=O)N[C@@H](Cc2ccccc2)[C@H](O)CNC2(CC)CC2)cc(N2CCCCS2(=O)=O)c1.Cl	59
O=C(Nc1ccccc1)Nc1cccc(-c2cccc(-c3nc4cc(F)ccc4[nH]3)c2)c1	38
COc1c(CCNCCCCNCCc2cc(Cl)c3ccccc3c2OC)cc(Cl)c2ccccc12.CS(=O)(=O)O	99
c1ccc(Oc2ccc(Nc3ccnc4cc(-c5csc(CNCCN6CCOCC6)n5)ccc34)cc2)cc1	0
Cc1cc(Nc2ccc(O)cc2)nc2cc(O)ccc12.Cl	0
Cc1c[nH]c(CCNC(=O)c2cc(-c3ccc(Cl)cc3)cs2)n1	12
CCN(CC)CCN(Cc1ccc(-c2ccc(C(F)(F)F)cc2)cc1)C(=O)Cn1c(CCc2cccc(F)c2F)nc(=O)c2ccc(F)cc21.O=C(O)C(O)C(O)C(=O)O	14
Cc1cc(NC(=O)c2ccc(S(=O)(=O)N(Cc3ccccc3)C(C)C)cc2)no1	0
O=C(Nc1ccc(-c2nc3ccccc3[nH]2)cc1)c1cccc(S(=O)(=O)N2CCOCC2)c1	6
C#CCN(Cc1cc2c(=O)[nH]c(N)nc2cc1C)c1ccc(C(=O)N[C@@H](CCC(=O)O)C(=O)O)cc1	28
COc1cccc2cc(C(=O)N[C@@H](CC(C)C)C(=O)N[C@H](C=NN3CCOC3=O)Cc3ccccc3)oc12	6
Br.N=C1N=C(N)NC2(CCCCC2)N1OCCCOc1cccc2ccccc12	67
Cc1nc(-c2cccc(Nc3ccnc4cc(-c5nccs5)ccc34)c2)no1.Cl	37
CCn1cc(C=C2Oc3c(ccc(O)c3CN3CCCCC3)C2=O)c2cc(OC)ccc21	0
O=C(NC1CCCC1)c1ccc(N2CCC(NCc3cc4cc(Cl)ccc4[nH]3)CC2)cc1	21
Br.CC1(C)NC(N)=NC(=N)N1OCCCCOc1ccccc1	60
